Out of some 31,000 sequences screened, about 1,400 (4.5%) were called active.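 Rule for the calls: active = median seed-adjusted z-score above 1 or below -1; inactive = the rest.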 Shown is part of a subset that was picked to be rich in actives.

This assay can be described thus: Novel Modifiers of Survival Motor Neuron (SMN) Protein: Gene Identification via Genome-wide siRNA Screen.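 Note: luminescence tracks full-length SMN protein made from the SMN2 reporter.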 Particulars: HEK293T SMN2-luciferase reporter, siRNA knockdown, 72 h; actives lie on both sides. Summed up:
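Luciferase signal, proportional to full-length SMN made from an SMN2 cDNA reporter in stable HEK293T cells, was read 72 h after siRNA reverse transfection. Values were expressed as MAD scores after non-targeting-control normalization and log10 conversion; seed analysis flagged off-targets.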
Background: Reporter assays use an easily measured gene product as a stand-in for the process of interest.
Consider CCACACCAUUAUGACCAUUTT against FUT1, for which the median seed-adjusted z-score is 0.000845 (inactive).
As for GCAUAUACCAUCGCUGUAATT against SUPT16H, the figure is 1.2 (active).
For “GGUCAUUAUUGGUGAGCAATT against HARS2”, the median seed-adjusted z-score was 0 (inactive).
As for CCUCAUGCCUUAAUGAUCATT against ZNF561, the figure is -0.00904 (inactive); as for CAGGAAGUCUGACCAAUAATT against LPL, 0.389 (inactive).
With CAUUGAGAAUAAUAACAGATT against PPP3CA the figure was 0.74 (inactive); with GGCUAUACAGGGUAGACAATT against PXDNL, -0.186 (inactive); with AGCUCCAUCUCGACCACAATT against FMOD, -1.32 (active).
As for CCGUCACUGAAGUCAAUAATT against CACNA1F, the figure is 0.22 (inactive).
For the sequence GGAGAGCUGUUGGUACUUUTT against TAAR9, the median seed-adjusted z-score was -1.07 (active).
Regarding GGCCUAUCCUGAUUCUGAUTT against RND2, the median seed-adjusted z-score is -0.0613 (inactive).
As to CUGCCUUGAUGACACCAGATT against TRIM16, the median seed-adjusted z-score is 0.345 (inactive).
Turning to CAAUUCUUGUCAUUUGAAATT against SLC25A19, the median seed-adjusted z-score is -0.104 (inactive).
On to GGACUUUGCCUAUGUCUGUTT against TFAP2C, for which the median seed-adjusted z-score was 1.28 (active).
As for CAACCAUCGAGCAAAUGAATT against MAPK1, the figure is 0 (inactive); as for CGAGUAUACAGUAUACAGATT against CHAF1B, 0.634 (inactive); as for UUACAUUGAUUACACUGGATT against RBM24, 0.0471 (inactive).
Consider GUUAUACUGUGAGAUCUAATT against GPR160, for which the median seed-adjusted z-score is -0.278 (inactive).
As for GCACUACUCCGAGAAGUUATT against NEK6, the figure is -0.674 (inactive).
As to GGUUAUCCUUUGCCCAGCATT against ACTL7A, the median seed-adjusted z-score is 1.1 (active).
Regarding GCCCUAGAAAGGUCACUGATT against AKR1CL1, the median seed-adjusted z-score was 0.488 (inactive).
As for GUCUAAAUCUCGUUCCAAATT against SRrp35, the figure is -0.0574 (inactive); as for GGAACACUUUCUCUCUAGATT against NOD2, 0.129 (inactive).
Regarding CUUUCCGUGUGAAAUCAAATT against ZNF761, the median seed-adjusted z-score was 0.291 (inactive).
With CGAAAGUCCUCACCAACAATT against TSHZ1, the median seed-adjusted z-score was 0.526 (inactive).
On to GGAGGAGCCUAAGAUGUCATT against ZNF442, for which the median seed-adjusted z-score was 1.06 (active).
With UCAGUAUCUUGGUCCUGUATT against CALCB the figure was 0 (inactive).
GGAAUCUCAUUUUAUCGUATT against SLC7A2: the median seed-adjusted z-score was -0.245 (inactive).
On to CCCAAUAACUCUGUCGAUATT against ATP11C, for which the median seed-adjusted z-score is 0.102 (inactive).
With ACCUGAUGGUGGGCGCAAATT against MYBPC3, the median seed-adjusted z-score was 0.304 (inactive).
With CCAAGAUGCUCAGUCAUCATT against MAP4K1 the figure was 0 (inactive).
With CAGUCCCAAUUUCCACUUUTT against PCDHB2 the figure was 0 (inactive); with CCACCAGCGUGAUCAUUGUTT against GALNT6, -0.287 (inactive).
With AGUUCCCUUUGUAACCAUATT against ZNF669 the figure was 0.175 (inactive); with GCCUUUCAGUCAUCGCGCATT against PLXND1, -0.064 (inactive); with CACUCGCAGUUAAUAUCAUTT against AZIN1, -1.14 (active).
For GGAACAACGGUGGAGAUUUTT against ITGB5, the median seed-adjusted z-score was -0.00882 (inactive).
As for CAGCGUAUUUGAGAAUUUATT against ATRX, the figure is -0.158 (inactive); as for CGACAAGAUCAAAUACCCATT against LZTR1, 0.293 (inactive); as for GCAGAAUACAAGAGCUUGATT against EID2, -1.04 (active).
Turning to CGCAUUGCUUACUUACAAATT against PCDHA10, the median seed-adjusted z-score is 0.0404 (inactive).
As for CAAUAGAUCAAGUUAUACATT against KPNA5, the figure is -0.174 (inactive).
With CCUACUCAAUGUGAUAUAUTT against ADAMDEC1 the figure was 0.0106 (inactive); with GUAGCACAGAGGAUUAAAATT against TTC33, 0.104 (inactive).
As for GGAGUGUGAUCGACCCUCATT against KRTAP5-5, the figure is -1.07 (active); as for CGAUAACGACAGUAAAUCATT against CACNA2D1, -0.541 (inactive).
For the sequence AGAUAGAAAUUGACUUUGATT against BRD3, the median seed-adjusted z-score is 0.633 (inactive).
With CCUAUUCCCGAAGCCGUUATT against PLAUR the figure was -0.118 (inactive); with CCGCUGAGGUGACAACAAATT against XRCC5, -1.11 (active).
Consider GCAUAGAUGUGGAUAGCUUTT against CFTR, for which the median seed-adjusted z-score is -1.23 (active).
With GGAAGACAGAGAAUCGAAATT against SEMA5A the figure was -0.443 (inactive).
With CCCUUAAUAGAGAGAGUUATT against AADAT the figure was 0.0891 (inactive); with CAAUCUAACUUUUCGGACATT against CLCA2, 0.669 (inactive).
In the case of UGGAGAGACUUAUCCAAGATT against CKMT1B, the median seed-adjusted z-score is -0.929 (inactive).
With CCGACACGCUCUACAAUAATT against BRUNOL6 the figure was -0.542 (inactive); with GGCACUUAAGGUUCGCUAUTT against PPP4C, 1.15 (active).
Turning to UGAGCAUGACUGAUUCCAATT against SFTPD, the median seed-adjusted z-score was 0.289 (inactive).
With CUUUGACAGUGUUCGUGAATT against SGOL2, the median seed-adjusted z-score is 0.114 (inactive).
With CGAAUCAUUUGGGAAUUGATT against IDH1 the figure was 0.421 (inactive); with AGAGAAUCUCGAGGAUAUATT against ZNF74, 1.17 (active); with GCCCUGCAUUUGCGAUGAATT against ZNF169, 0 (inactive).
For the sequence GAACUUUGUUACUAUCGAATT against PCDH9, the median seed-adjusted z-score was 0.165 (inactive).
With GAAGCACAUUGUUUCCAGATT against SERGEF, the median seed-adjusted z-score is -0.308 (inactive).
In the case of GGCACUAAGUUUGACCGGATT against AQR, the median seed-adjusted z-score is -1.56 (active).
As for CUUUCUAGCAGUCACCAUATT against CIR, the figure is -0.197 (inactive).
As for GCUUUACCUUGGACCUGAATT against MPL, the figure is -0.0153 (inactive); as for CAUUCACGAUCUUCCCGUATT against MYO16, -0.072 (inactive).
On to AACUGGGAAUUGAGAGGUATT against SOX12, for which the median seed-adjusted z-score was 0.478 (inactive).
In the case of GACUCAAUGCUACUAUCAATT against ADAM32, the median seed-adjusted z-score is 1.75 (active).
As for CACGAAAUCAUGCAAAUCATT against RPL17, the figure is -0.13 (inactive); as for GACUGUCUUUGAAAAGAGATT against HESX1, 0.3 (inactive); as for GAAAUGACAUUAGCUGAUUTT against CLIC4, -0.498 (inactive).
With CCAAGGUACUAACAUGGGATT against AP3M1 the figure was 0 (inactive).
As to GAACUGCAAAGACCUGUUUTT against SSU72, the median seed-adjusted z-score is -1.64 (active).
As to GAGAUAACAUCAGUAGAAATT against FGF10, the median seed-adjusted z-score is 0 (inactive).
As for GGGUCAUACGAAUACCGAUTT against VIPR2, the figure is 0.706 (inactive); as for GCACCAGCGAGAGAAGAGATT against PLA2G3, 0.543 (inactive).
As for GCAGCUUAGGAACAGCAGATT against THOC4, the median seed-adjusted z-score is -1.54 (active).
For GCAUGAUCGGGAGGGUUUATT against PPID, the median seed-adjusted z-score was -0.206 (inactive).
Turning to GAAUUCGCUUCAUCCAUUUTT against POMT2, the median seed-adjusted z-score was -0.614 (inactive).
As to GGAUCUGUAUCAAGCCGUUTT against APC, the median seed-adjusted z-score was 0.154 (inactive).
Take GGAUGUUUCCUACCUAUAUTT against FOLR1: the median seed-adjusted z-score is -1.31 (active).
Take GAAUCUACCUUGCUGCUCATT against G6PC: the median seed-adjusted z-score was -0.628 (inactive).
Turning to CCUUCUAAUUCGCAAGGUATT against REL, the median seed-adjusted z-score is -0.358 (inactive).
As for ACUUUGCAAUCGCUCAAAATT against NPTX1, the figure is -0.117 (inactive); as for CCAUCUUCACUGACGAGCATT against GSC, 0.17 (inactive).
On to CCAGUGAUGUAAGUUCUUATT against GCG, for which the median seed-adjusted z-score was -1.18 (active).
GCUCCUGGAGUUAAGCUUATT against SPINK2: the median seed-adjusted z-score was -0.431 (inactive).
With AGCCUGUAGCUUAAACUUATT against KCTD12 the figure was 0.431 (inactive).
With GCCCAUUACUUUACCACUUTT against METTL4 the figure was 0.244 (inactive); with CCCUAAUUCUUCGUCAUAATT against AMIGO2, -0.258 (inactive); with GGAUUGCUUCUGACUCCGATT against ELK3, -0.16 (inactive).
As for GCCUAUCAAUUGUUCGGGATT against TTF1, the median seed-adjusted z-score is 1.76 (active).
Take GGACAUUGAUUAUAUUGGATT against GALC: the median seed-adjusted z-score was 0 (inactive).
Turning to GGAGUGACCGGAAACAUCATT against PRKCD, the median seed-adjusted z-score is -0.236 (inactive).
Regarding GCAUGUCCCGAAAACAAGATT against KLF7, the median seed-adjusted z-score is 0.393 (inactive).
As for CCACAUUGGUUACCACUAATT against ITGAV, the figure is 1.17 (active); as for ACAAGACUCUGGACAUUAATT against DHRS4, 0.263 (inactive).
As for GCAUGAUGGUAUUGAGCUUTT against MS4A6A, the figure is 0.174 (inactive); as for GCAAACAAGUGAUAGUGAUTT against RBM11, -0.0341 (inactive).
With GACAAUCGACCGAAAGCAATT against PPP4C, the median seed-adjusted z-score was 1.15 (active).
As for GGUCUAAAGGUGGAGAUAATT against EIF2C2, the median seed-adjusted z-score is -0.183 (inactive).
With GGACCGGAGCAGUAUAGAATT against TRIM37 the figure was -0.108 (inactive); with CGGUUGGAGUUGGAUGACATT against TRIB3, 0.00635 (inactive).
As for GCAUGACCAUAAGAUCCUATT against NUAK2, the figure is -0.0601 (inactive).
With GCCUAUUCAGAACACCAAUTT against TBP the figure was -1.25 (active); with GGAGAAAGGAUCACGCUAATT against KCTD1, 0 (inactive); with CAUCCACACUGCAAUGAUATT against PILRB, 0.0351 (inactive).

Source of the values: PubChem BioAssay AID1347426 (Functional Genomics Laboratory (NCATS/FGL), 2020).
